# ± gives the standard deviation of the averaged measurements.
# Tested on: MDAMB436
# Assay: cell proliferation (confluence) relative to DMSO control; higher = less growth inhibition
# Conditions: 5 uM; 6 d
# Experimental: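 Epigenetic chemical probe screen: 15 TNBC cell lines, 500 cells per well in 384-well plates, treated with 5 uM of each of 36 SGC probes for 6 d. Confluency was imaged by IncuCyte ZOOM and normalised to DMSO control wells. Four replicate wells per compound.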
row,SMILES,cell proliferation
1,c1ccc([C@@H]2C[C@H]2NC2CCNCC2)cc1,93.8 ± 3.3%
2,O=C(O)CNC(=O)c1c(O)c2ccccc2n(Cc2ccccc2)c1=O,96.4 ± 0.42%
3,COc1cc(C(=O)N2CC[C@@H](O)[C@@H](N)C2)cc2nc(-c3cc4ccccc4n3CC3CC3)n(C)c12,76.4 ± 6.2%

# Source: the supplement of paper PMC9337992
